Molecules are shown by their SMILES. Screen size: about 65,000 compounds; about 450 (0.69%) were called active. Only a selection was taken, and actives are over-represented in it overall. A number with no mark means an inactive call.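 Rule for the calls: active = HER2 level under 5% of the carrier-only control; inconclusive = no clear call, values can overlap the other calls; inactive = the rest.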

The target of the test is Receptor tyrosine-protein kinase erbB-2 (Homo sapiens) (UniProt P04626). Kind of test: reducers of endogenous HER2 protein levels – SKBR-3 cells, AlphaScreen, 66K library, primary screen (AID 645).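 Note: 100% = DMSO carrier and 0% = 500 nM PU-H71 HSP90 inhibitor; lower value means stronger loss of Her2 protein.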 The conditions noted are these: SKBR-3 HER2 protein level, 18-24 h, at 10 µM, active compounds read low.
Sequence of Receptor tyrosine-protein kinase erbB-2 (Homo sapiens) (P04626 whole entry, looked up): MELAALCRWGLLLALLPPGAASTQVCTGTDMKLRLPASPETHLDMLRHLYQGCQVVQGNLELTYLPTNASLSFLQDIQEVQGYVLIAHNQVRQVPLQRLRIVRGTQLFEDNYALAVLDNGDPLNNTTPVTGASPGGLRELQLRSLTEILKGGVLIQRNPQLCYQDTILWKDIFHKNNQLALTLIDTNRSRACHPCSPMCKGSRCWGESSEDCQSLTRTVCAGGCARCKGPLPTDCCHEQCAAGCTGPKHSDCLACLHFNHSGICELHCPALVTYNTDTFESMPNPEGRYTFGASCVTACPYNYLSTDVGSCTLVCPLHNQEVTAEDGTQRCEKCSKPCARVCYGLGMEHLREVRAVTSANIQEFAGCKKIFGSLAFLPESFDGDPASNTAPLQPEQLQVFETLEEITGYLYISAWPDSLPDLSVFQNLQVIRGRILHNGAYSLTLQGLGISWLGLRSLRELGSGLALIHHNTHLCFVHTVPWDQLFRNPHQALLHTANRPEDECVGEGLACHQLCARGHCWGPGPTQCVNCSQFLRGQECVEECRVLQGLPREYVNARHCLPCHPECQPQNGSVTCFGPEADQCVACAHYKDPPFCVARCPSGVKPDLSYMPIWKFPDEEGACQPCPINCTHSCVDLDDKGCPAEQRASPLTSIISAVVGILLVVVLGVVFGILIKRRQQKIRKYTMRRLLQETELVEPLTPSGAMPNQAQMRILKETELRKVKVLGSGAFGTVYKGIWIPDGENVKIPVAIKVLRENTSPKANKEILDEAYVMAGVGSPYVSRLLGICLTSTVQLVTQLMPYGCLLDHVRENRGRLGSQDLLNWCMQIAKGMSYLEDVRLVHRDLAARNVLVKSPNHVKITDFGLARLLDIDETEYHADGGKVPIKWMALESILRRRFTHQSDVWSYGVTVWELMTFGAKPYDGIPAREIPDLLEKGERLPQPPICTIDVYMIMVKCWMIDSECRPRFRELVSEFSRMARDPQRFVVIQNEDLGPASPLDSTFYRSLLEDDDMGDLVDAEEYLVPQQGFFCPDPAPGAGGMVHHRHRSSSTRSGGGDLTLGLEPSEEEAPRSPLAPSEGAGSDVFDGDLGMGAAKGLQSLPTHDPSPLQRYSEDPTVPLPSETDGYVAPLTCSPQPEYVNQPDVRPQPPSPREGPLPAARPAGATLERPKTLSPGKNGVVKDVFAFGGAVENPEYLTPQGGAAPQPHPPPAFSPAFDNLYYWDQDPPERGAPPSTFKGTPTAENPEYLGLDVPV
`COc1nc(OC)nc(N(C)CCO)n1`: the HER2 level % of control is 97.4%.

For the compound `O=C(NCCN=C1NS(=O)(=O)c2ccccc21)c1ccc(S(=O)(=O)N2CCOCC2)cc1`, the HER2 level % of control is 108%.

As to `CNC(=O)c1cc2c(ccc3ccccc32)oc1=N`, the HER2 level % of control was 74.1%.

Consider `CCc1cc2c(=O)c(-c3ccon3)c(N)oc2cc1OC`, for which the HER2 level % of control is 49.1%.

`CCS(=O)(=O)NCCc1ccc(OC)c(OC)c1`: the HER2 level % of control was 90.2%.

`Cc1nc2nc3c(cn2n1)C(=O)CC(c1ccccc1)C3` (stereo unspecified): the HER2 level % of control was 122%.

Consider `CC1CC(c2ccccc2)n2nc(NC(=O)c3cccs3)nc2N1` (stereo unspecified), for which the HER2 level % of control is 89%.

As to `CC1=C(C)CC2C(=O)N(c3cccc4ccccc34)C(=O)C2C1` (stereo unspecified), the HER2 level % of control was 102%.

On to `O.O.O.O=S(=O)([O-])OC[C@H]1O[C@@H](O[C@]2(COS(=O)(=O)[O-])O[C@H](OS(=O)(=O)[O-])[C@@H](OS(=O)(=O)[O-])[C@@H]2OS(=O)(=O)[O-])[C@H](OS(=O)(=O)[O-])[C@@H](OS(=O)(=O)[O-])[C@@H]1OS(=O)(=O)[O-].[Al]`, for which the HER2 level % of control was 102%.

As for `Cc1cc(C)nc(SCc2ccccc2C#N)n1`, the HER2 level % of control was 112%.

In the case of `COc1ccccc1CNC(=O)CCn1c(=O)sc2ccccc21`, the HER2 level % of control is 92.5%.

Turning to `COc1cc(Br)cc(/C=N/c2ncn[nH]2)c1O`, the HER2 level % of control is 92.3%.

Regarding `c1ccc2cc(OCCN3CCCC3)ccc2c1`, the HER2 level % of control is -25.1% (active).

For `COc1ccc(CC(=O)Nc2ccc(-c3nnc(-c4ccccc4)o3)cc2)cc1`, the HER2 level % of control is 87.4%.

Turning to `COc1ccc(-c2c(C)nn3c(N4CCC(C(=O)N5CCCCC5)CC4)cc(C)nc23)cc1OC`, the HER2 level % of control was 83.2%.

For the compound `CCOC(=O)C1CCCN(C(=O)CN(c2ccc(OC)cc2)S(=O)(=O)c2c(C)noc2C)C1` (stereo unspecified), the HER2 level % of control is 95.7%.

In the case of `CC(C)C1C2=C(CC(C)(C)CC2=O)ON1c1ccccc1` (stereo unspecified), the HER2 level % of control was 89.9%.

`c1cc(-n2cnnn2)ccc1NC1=NCCC1`: the HER2 level % of control was 92.1%.

With `CCCc1[nH]nc2c1C(c1ccc(Br)s1)C(C#N)=C(N)O2` (stereo unspecified), the HER2 level % of control was 124%.

In the case of `O=C1CCc2cc(S(=O)(=O)N3CCC(C(=O)NCc4ccccc4Cl)CC3)ccc2N1`, the HER2 level % of control is 90.7%.

Regarding `OC(COc1ccc2ccccc2c1)CN1CCOCC1` (stereo unspecified), the HER2 level % of control was 113%.

With `CCCn1c(SCC(=O)c2ccc3c(c2)OCCO3)nnc1C(C)C`, the HER2 level % of control is 116%.

Regarding `CCCC1C(c2ccccc2)C(C#N)(C#N)C2(C#N)CC1(N)NC2=O` (stereo unspecified), the HER2 level % of control is -19.3% (active).

For the compound `COc1ccccc1C(=O)N1CCNC(=O)C1CC(=O)Nc1ccc(Cl)cc1` (stereo unspecified), the HER2 level % of control is 67.3%.

For the compound `CCCCN(C)Cc1c(C)[nH]c2ccc(Cl)cc2c1=O`, the HER2 level % of control is 88%.

As to `CCOC(=O)c1sc2nc(CSCC(=O)OCc3ccc(C(=O)OC)o3)[nH]c(=O)c2c1C`, the HER2 level % of control is 60.2%.

Regarding `COc1ccccc1N1CCN(C(=O)c2ccc(S(=O)(=O)N3CCCCC3)cc2)CC1`, the HER2 level % of control is 135%.

Consider `CC(=O)Nc1ccc(S(=O)(=O)N2CCCC2C(=O)O)cc1` (stereo unspecified), for which the HER2 level % of control was 162%.

Take `O=C(c1ccco1)N1CCN(C(=O)C2c3ccccc3Oc3ccccc32)CC1`: the HER2 level % of control is 100%.

In the case of `Cc1c(CN2CCC(C)CC2)c(=O)n(-c2ccccc2)n1C`, the HER2 level % of control was 107%.

Turning to `CS(=O)(=O)N(CC(=O)N1CCN(Cc2ccc3c(c2)OCO3)CC1)c1ccc2c(c1)OCO2`, the HER2 level % of control was 100%.

For the compound `CC1CCC(NS(=O)(=O)c2ccc3c(c2)n(C)c(=O)c(=O)n3C)CC1` (stereo unspecified), the HER2 level % of control was 76.3%.

Take `COc1ccc(-c2n[nH]c(C)c2-c2ccc(OC)c(OC)c2)c(O)c1`: the HER2 level % of control is 82.6%.

`O=C(O)CN(Cc1ccco1)S(=O)(=O)c1ccccc1`: the HER2 level % of control is 110%.

As for `Cc1cc(C)c2c(c1)c(C)cc1nnc(SCC(=O)NCc3ccco3)n12`, the HER2 level % of control is 104%.

With `CC(C)Cc1nc(N2CCOCC2)c(C#N)c2c1CCC2`, the HER2 level % of control was 106%.

Regarding `COc1ccc(-c2nnc(SC(=O)N3c4ccccc4Sc4ccccc43)o2)cc1`, the HER2 level % of control is -15.7% (active).

Consider `COC(=O)c1ccc(NC(=O)C(C)N2C(=O)c3ccccc3C2=O)cc1` (stereo unspecified), for which the HER2 level % of control is -18.9% (active).

Regarding `CCN(CC)CCNC(=O)Cn1cnc2sc(C)c(S(=O)(=O)N3CCOCC3)c2c1=O`, the HER2 level % of control was 103%.

Regarding `CCOC(=O)Cc1csc(NC(=O)C(C)(C)C)n1`, the HER2 level % of control was 135%.

Consider `O=C(c1ccco1)N1CCN(C(=O)C2CC(c3ccc(F)cc3)=NO2)CC1` (stereo unspecified), for which the HER2 level % of control was 57.7%.

Regarding `COc1ccc(C(c2nnnn2C2CCCCC2)N2CCN(c3ccccc3F)CC2)cc1` (stereo unspecified), the HER2 level % of control is 80.7%.

As for `O=c1[nH]c(CSc2ncc(-c3ccc(F)cc3)n2Cc2ccco2)nc2ccccc12`, the HER2 level % of control was -21.8% (active).

For `CSC1=N/C(=C\C=C\c2cccs2)C(=O)S1`, the HER2 level % of control was 0.09% (active).

For the compound `Fc1ccc2nc(-c3ccccc3)nc(SCc3nnc(-c4ccccc4)o3)c2c1`, the HER2 level % of control is 67.9%.

Turning to `C=C(C)COc1ccc(-c2n[nH]c(C)c2-c2ccccc2OC)c(O)c1`, the HER2 level % of control is -9.89% (active).

With `CC(C)(C)n1nnnc1C(c1ccc2ncccc2c1)N1CCSCC1` (stereo unspecified), the HER2 level % of control is 92.2%.

In the case of `CCOC(=O)CSc1nncc2ccc(OC)c(OC)c12`, the HER2 level % of control was 115%.

Consider `Cn1c(=O)n(C)c(=O)n(CC(=O)N2CCCCC2)c1=O`, for which the HER2 level % of control was 149%.

Consider `COc1ccccc1N1CCN(C(=O)CN(Cc2ccc(Cl)cc2)S(C)(=O)=O)CC1`, for which the HER2 level % of control was 68.2%.

`COc1cccc(C(=O)Nc2c3c(nn2-c2cccc(C)c2C)CS(=O)(=O)C3)c1OC`: the HER2 level % of control was 119%.

On to `Cn1c(-c2ccc(F)cc2)cnc1SCC(=O)NCc1ccco1`, for which the HER2 level % of control was 85.8%.

Consider `CS(=O)(=O)c1ccc2nc(NC(=O)C3CCCCC3)sc2c1`, for which the HER2 level % of control is 45.1%.

As to `COc1ccccc1-n1nnnc1S(=O)(=O)Cc1ccc(Cl)cc1`, the HER2 level % of control was -1.27% (active).

With `CCCCn1c(SCC(=O)NCC2CCCO2)nc2ccc(N3CCOCC3)cc2c1=O` (stereo unspecified), the HER2 level % of control was 92.5%.

In the case of `OC(COc1cccc2ccccc12)CN1CCN(c2ccccn2)CC1` (stereo unspecified), the HER2 level % of control is 105%.

As for `COc1ccc(N2CCN(CCNC(=O)c3nnc(Cc4c(F)cccc4Cl)o3)CC2)cc1`, the HER2 level % of control is 103%.

Take `CCOC(=O)N1CCN(C(=O)CN(c2ccc(C)c(C)c2)S(=O)(=O)c2ccccc2)CC1`: the HER2 level % of control is 224%.

As for `COCCCNC(=O)CCc1nc2cccnc2n1Cc1ccc(OC)cc1`, the HER2 level % of control was 96.5%.

With `O=C1CSC(=O)N1CCOCCN1C(=O)CSC1=O`, the HER2 level % of control is 104%.

Consider `CC(C)C[C@H](NC(=O)[C@@H]1O[C@H]1C(=O)O)C(=O)NCCCCN=C(N)N`, for which the HER2 level % of control is 100%.

Source of the values: PubChem BioAssay AID645 (SRMLSC, 2007).
